Structures are written as SMILES. “And” between values parts separate entries of the source, which are not always exact repeats. Identical values can stand only once. Out of some 360,000 compounds screened, about 6,200 (1.7%) were called active.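 The calls were made as follows: active = inhibition of at least 50% at 20 µM; inactive = the rest.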 The full list was thinned out, with actives kept by preference.

A short description of the experiment: Peg3 promoter-driven luciferase inhibitors, primary screen, cell-based, HeLa, luciferase luminescence (AID 588405). To be noted: HeLa PEG-Prom luciferase reporter, overnight, at 20 µM, active compounds read high. (In general: Reporter assays use an easily measured gene product as a stand-in for the process of interest.)
The term inhibition denotes the change of the read-out against control, counted positive when it falls. As to `C=C1C(=O)[C@]23C[C@H]1CCC2[C@@]1(C)C(C[C@@H]3O)[C@](C)(C(=O)O)CC[C@@H]1O` (stereo partly drawn), the inhibition was 3.91% (inactive).

As to `CC[C@]12c3[nH]c4ccc(Cl)cc4c3CCN1C(=O)[C@@H](CC(=O)NCCN1CCOCC1)C[C@@H]2C(=O)N1CCN(C(=O)C2CC2)CC1`, the inhibition is -0.39% (inactive). The value for `Cc1ccc2sc(N(CCN(C)C)C(=O)/C=C/c3cccs3)nc2c1C` was 19.8% (inactive); that for `Cc1cc(C(=O)N2CCCC2(C)C(=O)O)c(C)o1` (stereo not drawn) was -4.99% (inactive); that for `O=C(Cc1cccc2ccccc12)NNC(=O)Nc1ccc(Cl)cc1` was -102% (inactive). The value for `CCN(CC)CCCNC(=O)c1ccc2c(=O)n(Cc3ccc4c(c3)OCO4)c(=S)[nH]c2c1` was 56.1% (active). The same measure for `COc1ccc2[nH]c(=O)c(CN(Cc3cccnc3)S(=O)(=O)c3ccccc3F)cc2c1`: 59.6% (active); for `Nc1nonc1-n1nnc(C(=O)N/N=C/c2cc(Br)ccc2O)c1CSC1=NCCS1`: 56.4% (active); for `CN1OC[C@@H]2CN(S(=O)(=O)c3cccc4ccccc34)[C@H](c3ccc(N4CCCCC4)cc3)C[C@@H]21`: -9.16% (inactive). `O=c1c2sccc2nc(SCc2cc(=O)n3ccccc3n2)n1-c1ccc(Br)cc1`: the inhibition was 40.8% (inactive). The same measure for `CC(O)(c1cccc(F)c1)c1nc(-c2ccc3c(c2)OCO3)cs1` (stereo not drawn): -65.7% (inactive); for `OCCN1CCN(C(=S)c2ccc(-c3ccccc3)cc2)CC1`: 51.7% (active); for `COc1ccc(C2CC(c3ccccc3)=NN2C(=O)CSc2nccc(=O)[nH]2)cc1` (stereo not drawn): -109% (inactive).

As for `CC1(C(=O)Nc2cccnc2)Cc2c(-c3ccccc3)ccnc2O1` (stereo not drawn), the inhibition is 13.4% (inactive). Regarding `Nc1ncnc2c1ncn2[C@@H]1O[C@H](C(=O)N2CCSC2)[C@@H](O)[C@H]1O`, the inhibition is -1.06% (inactive). Turning to `COc1ccc(-c2cc(C(F)(F)F)nc(S(C)(=O)=O)n2)cc1OC`, the inhibition was 104% (active). The same measure for `COC(=O)c1cc(NC(=O)Cc2ccccc2[N+](=O)[O-])ccc1Cl`: -2.09% (inactive); for `COc1ccc(C(C)(NC(C)=O)c2nc(-c3ccc(S(C)(=O)=O)cc3)cs2)cc1` (stereo not drawn): 7.41% (inactive). The value for `CC1=C(C(=O)N2CCOCC2)CC(CC(=O)NCCCN(C)C)C(=O)N1Cc1ccc(C(C)(C)C)cc1` (stereo not drawn) was -10.2% (inactive); that for `CC1(C(=O)NS(=O)(=O)c2ccccc2)CCN1C(=O)C/C=C/c1ccccc1` (stereo not drawn) was -9.64% (inactive). The value for `Cc1cc2nc(-c3ccco3)c(Cc3cccc(F)c3)n2c(C)c1Br` was -26.2% (inactive). As for `O=C(Nc1ccc(F)cc1)Nc1nnc([C@H]2C[C@H](O)[C@@H](CO)O2)s1`, the inhibition is -5.07% (inactive). Regarding `CC(C)OC(=O)c1ccc(NCc2cc(O)ccc2O)cc1Cl`, the inhibition is 64% (active). The value for `C=CCc1cccc2cc(C(=O)N3CCN(C(=O)OCC)CC3)c(=O)oc12` was 22.4% (inactive); that for `O=C(O)CC1S/C(=N\N=C/c2ccccc2O)N(c2ccc(O)cc2)C1=O` (stereo not drawn) was -0.29% (inactive); that for `CCCCc1nc2ccc(F)cc2cc1C` was 6.65% (inactive). `CC(C)(O)C#Cc1ccc(CN2CCC(CO)(CCc3ccccc3)CC2)cc1`: the inhibition was 1.12% (inactive). The value for `COc1ccc(CN(C)C(=O)c2cc(-c3ccc(C)cc3C)nc3ccccc23)c(OC)c1OC` was 75.3% (active).

Regarding `CC(=O)Nc1ccc(C=Cc2ccc([N+](=O)[O-])cc2)cc1`, the inhibition was -310% (inactive). The value for `CCCNC(=O)C1(C)CCN(C(=O)c2ccccc2OC(F)(F)F)C1` (stereo not drawn) was -13.6% (inactive).

As for `O=C(CN1C(=O)c2ccccc2S1(=O)=O)N1CCc2ccccc21`, the inhibition is 94.5% (active). The value for `COc1ccc(Sc2ccc(NC(=O)c3cccc(Cl)c3)cc2C#N)cc1` was 14.8% (inactive). The same measure for `C=CCC1(C#N)C(=S)NC(C)=C(C(=O)OCC)C1c1ccccc1` (stereo not drawn): 3.78% (inactive); for `CN(C)C(=O)c1cccc(-c2cnc3c(NC=O)cc(-c4ccc(F)cc4)cn23)c1`: 35.5% (inactive). For the compound `Cc1ccc(NS(=O)(=O)c2cc3c(cc2Br)NC(=O)CO3)cc1C`, the inhibition was 24.2% (inactive).

In the case of `CC(CN1CCCCC1)OC(=O)c1ccccc1Cl` (stereo not drawn), the inhibition was -5.2% (inactive). As to `N/C(=N/O)c1cccn1Cc1ccccc1[N+](=O)[O-]`, the inhibition is 3.69% (inactive). With `COc1ccc(CCn2ccc(O)c(Cc3ccc(Cl)cc3Cl)c2=O)cc1OC`, the inhibition was 6.97% (inactive). The value for `COc1ccc(NC(=O)c2cc(-c3cc(OC)c(OC)c(OC)c3)nc3ccccc23)c(OC)c1` was 50.8% (active). The same measure for `O=C(O)C(=Cc1ccc([N+](=O)[O-])cc1)CCc1ccccc1`: -9.17% (inactive); for `Cc1ccc(-c2nc3ccccc3[nH]2)cc1NC(=O)c1sc2ccccc2c1Cl`: 50.7% (active). The value for `CN1OC[C@@H]2CN(C(=O)C(C)(C)C)[C@H](c3ccc(-n4ccnc4)cc3)C[C@@H]21` was -4.85% (inactive).

As for `COCCNc1ncnc2c1ncn2[C@H]1CN(Cc2ccc(OC)cc2)C[C@@H](CO)O1`, the inhibition was -12.7% (inactive). `CCc1nc2c(OCC(N)=O)cccn2c1N(C)C(=O)c1ccc(OC)cc1`: the inhibition was -3.72% (inactive). Consider `O=C(Nc1ccc2ccccc2c1[N+](=O)[O-])c1ccccc1`, for which the inhibition is -223% (inactive).

On to `COc1ccc(NC(=O)c2sc(=O)n(Cc3ccc(S(=O)(=O)N(C)C)cc3)c2C)cc1`, for which the inhibition is 2.16% (inactive).

Take `CCCCc1cc2c(s1)CCCC/C2=N/O`: the inhibition is 6.83% (inactive).

With `Cc1cc(C)cc(C(=O)NCCN2CCOCC2)c1`, the inhibition is 3.53% (inactive).

As for `CC1CC(=S)Nc2ccccc2N1Cc1ccccc1` (stereo not drawn), the inhibition is 55.4% (active). The value for `COc1ccc(-c2cc(NC(C)=O)c3ncc(-c4cc(OC)c(OC)c(OC)c4)n3c2)cn1` was 9.76% (inactive). The value for `CC1(C(=O)NS(=O)(=O)c2cccc(F)c2)CCN1C(=O)c1cccc2ccccc12` (stereo not drawn) was -0.5% (inactive); that for `CCc1nc2ccc(C(=O)NCCNC(C)=O)cn2c1N(CC)Cc1cccc(Br)c1` was 5.16% (inactive).

Consider `CC(C)Oc1ccc(CN2CCC2(C)C(=O)NCc2ccc(C(F)(F)F)cc2)cc1` (stereo not drawn), for which the inhibition is 14.4% (inactive).

With `COc1cc2[nH]c(=S)n(Cc3ccc(F)cc3)c(=O)c2cc1OC`, the inhibition is 13.7% (inactive). For `COc1ccc(C(=O)N2CCCCC2c2cc(C(=O)Nc3ccc(F)c(Cl)c3)no2)cc1` (stereo not drawn), the inhibition was 11.5% (inactive). Turning to `CCC(=O)Nc1nc(C)c(C(=O)Nc2cccc(Cl)c2)s1`, the inhibition was -28.7% (inactive). In the case of `CC(=O)NN=C(C)c1ccc(NC(=O)C2CC2)cc1`, the inhibition was -1.94% (inactive). The value for `COC(=O)c1c(NC(=O)COc2ccc(Cl)cc2Cl)sc2c1CC(C)(C)NC2(C)C` was 92.3% (active); that for `O=C(Cc1ccc([N+](=O)[O-])cc1)Nc1ccc(C(=O)N2CCOCC2)cc1` was -2.85% (inactive); that for `CCCNC(=O)C1(C)CCCN(Cc2c(C)nn(-c3ccccc3)c2C)C1` (stereo not drawn) was 5.49% (inactive). Regarding `CCCNC(=O)C1(C)CCN(Cc2csc(-c3ccc(Cl)cc3)n2)C1` (stereo not drawn), the inhibition was -23.7% (inactive). The same measure for `Cc1ccc(C(NC(=O)C2CCN(CCOc3ccc(Cl)cc3Cl)CC2)c2ccccn2)cc1` (stereo not drawn): 106% (active); for `O=C(C=CC(=O)Nc1ccc(F)cc1F)Nc1ccc(F)cc1F`: 14.9% (inactive); for `CC1(C(=O)NS(=O)(=O)c2ccc(C#N)cc2)CCN1C(=O)CC1CCCC1` (stereo not drawn): 11.7% (inactive).

`CC1CN(S(=O)(=O)c2ccc(C(=O)Nc3sccc3C(N)=O)cc2)CC(C)O1` (stereo not drawn): the inhibition is 32.5% (inactive).

Take `CC1(C(=O)O)CCN1C(=O)/C=C/c1ccccc1` (stereo not drawn): the inhibition is -2.65% (inactive). The value for `O=C(CSc1cccc2cccnc12)N/N=C/c1cccnc1` was 74.3% (active); that for `CCc1nc2ccc(C(=O)N(C)Cc3ccco3)cn2c1N(C)C(=O)Cc1ccccc1` was 8.02% (inactive). The same measure for `CCCC(=O)NC(C)C(c1cccs1)N1CCN(c2ccccc2)CC1` (stereo not drawn): 7.84% (inactive); for `COc1ccc(C(CC(=O)Nc2ccc(C)cc2)NC(=O)C(F)(F)F)cc1` (stereo not drawn): 3.66% (inactive). The same measure for `CCOC(=O)c1c(-c2ccccc2)oc2cc(Br)c(O)c(C=O)c12`: 69.1% (active); for `CCOc1ncccc1C(=O)NNC(=O)c1cccc(S(=O)(=O)Nc2ccccc2OC)c1`: 6.59% (inactive); for `CN(CCOc1ccc(CC2SC(=O)NC2=O)cc1)c1ccccn1` (stereo not drawn): -26.7% (inactive) and -30.1% (inactive). As for `COC(=O)C1=C(C)N(Cc2ccccc2)C(=NCCCOC(C)C)N[C@H]1c1ccccc1`, the inhibition was -9.14% (inactive). The same measure for `COc1ccc(NC(=O)N(C)C[C@@H]2OCc3cn(nn3)CCCC(=O)N([C@H](C)CO)C[C@H]2C)c(OC)c1`: -5.47% (inactive); for `CC(C)(C)Cc1c(C2CCCCC2)nc2ccc(Br)cn12`: 16% (inactive). The value for `COc1ccc(/C=C/C(=O)c2c(O)cc(OC)cc2OC)cc1` was -132% (inactive); that for `CC(=O)c1nn(-c2ccccc2)c(=Nc2ccccc2)cc1C` was 1.9% (inactive); that for `CCc1nc2ccc(C(=O)Nc3cccc(OC)c3)cn2c1N(CCC(C)C)CCN(C)C` was -15.1% (inactive). The value for `COc1ccc(-c2cc(C(=O)N(C)Cc3ccc(OC)c(OC)c3OC)c3ccccc3n2)cc1OC` was 50.1% (active); that for `CN(C)CCCNC(=O)/C=C/c1ccc(OCc2c(F)cccc2Cl)cc1` was 70.2% (active).

Turning to `O=c1oc2ccccc2cc1-c1cn(-c2ccccc2)c(=S)[nH]1`, the inhibition was 98.7% (active).

On to `Cc1ccsc1C(=O)OCC(=O)Nc1cccc(F)c1`, for which the inhibition was -227% (inactive). As for `COCCNc1ncnc2c1ncn2[C@H]1CN(CCN2CCOCC2)C[C@@H](CO)O1`, the inhibition is 0.57% (inactive). Take `COc1ccc(OC)c(NC(=O)c2sc3nc(C)cc(C)c3c2N)c1`: the inhibition is -12.4% (inactive). The same measure for `Cc1c(CN2CCC(CO)(CCOc3ccccc3)CC2)[nH]c2ccc(Cl)cc12`: 85.4% (active).

For the compound `CCOC(=O)N(C)c1c(CC)nc2c(OCc3ccccc3C(=O)OC)cccn12`, the inhibition is 13.4% (inactive). The value for `CC[C@@H]1Cc2cc(O)ccc2C2=C1c1ccc(O)cc1C[C@H]2CC` was 64.8% (active); that for `Oc1cccc2cc(-c3ccncc3)cnc12` was -97.7% (inactive). The same measure for `O=C(Nc1cccc([N+](=O)[O-])c1)N1CCc2ccccc2C1`: -236% (inactive). The same measure for `Cc1ccc(N2C(=O)CC(NCc3ccc4c(c3)OCO4)C2=O)cc1Cl` (stereo not drawn): -15.9% (inactive); for `COc1ccc(OC)c(NC(=O)C2(C)CCN2C(=O)Cc2ccccc2)c1` (stereo not drawn): 0.38% (inactive). As to `O=C(Nc1nnc(-c2ccc(F)cc2)s1)c1c(F)cccc1Cl`, the inhibition is -27.2% (inactive).

Values taken from PubChem BioAssay AID588405 (Sanford-Burnham Center for Chemical Genomics, 2011).
